This is a sample that favours compounds with a hit; in the whole collection about 12% have one here.
Marburg entry inh: inhibitors of Marburg virus binding or cell entry. Marburg virus pseudotyped entry inhibition, cell reporter. AID 540276. 1.8% of 300,000 active. Potency, µM (titrated, usually from 37.8 µM), hits mostly inhibitors; calls by dose curve; tested in HEK293 cells
Lassa entry inh: blocks Lassa virus binding to or entry into cells; Lassa virus pseudotype entry inhibition, cell reporter; Potency, µM (doses to about 37.9 µM), usual class: inhibitors; 1.2% of 300,000 active; calls by dose curve; tested in HEK293 cells; further: nearly all actives have a fitted effect of over 50% in size
Cycloheximide cs: counter-screen for Shiga toxin inhibitors: cycloheximide protein synthesis inhibition | cell reporter, cycloheximide protein synthesis inhibition counterscreen | max response, % | 12% of 300,000 active | AID 2314; in the data active means max response mostly above about 13%, no sharp cut-off; inactive means mostly below about 14%; further: read at 38.3 µM for the half of the compounds with a filed dose
Shiga inhibitor: blocks Shiga toxin action in Vero cells; 9.2% of 290,000 active; Vero cells, Shiga toxin protein synthesis inhibition reporter; inhibition, % at 38.7 µM; AID 2315; in the data active means inhibition mostly above about 28%, no sharp cut-off; inactive means mostly below about 43%
Each line names hits and unclear results; the compound was inactive in the other large screens.

CCc1cccc(NC(=O)c2cnn(-c3ccccc3)c2C)c1	Cycloheximide cs 45, Shiga inhibitor 137 (no result: Marburg entry inh, Lassa entry inh)
CCc1ccc(CN(C)C(=O)c2cc(COc3cc(C)c(Cl)c(C)c3)on2)nc1	none (no result: Marburg entry inh, Lassa entry inh)
Cn1ncc(Cl)c1C(=O)N/N=C/c1cccc(OC2CSC2)c1	none
O=C1CCCN1C(=O)CSc1ncnc2sccc12	none (no result: Cycloheximide cs, Shiga inhibitor)
N#Cc1ccccc1NC(=O)c1ccc2c(Cl)c3c(nc2c1)CCCC3	Marburg entry inh inconclusive, Lassa entry inh inconclusive, Cycloheximide cs 53.0, Shiga inhibitor 90.6
COc1ccc(OC)c(N2C(=O)c3cccnc3C2=O)c1	none
CC1CCC(N2CC(=O)N(C3CCCC3)C(c3ccc(Cl)cc3)C2=O)CC1 (stereo not given)	none (no result: Marburg entry inh, Cycloheximide cs, Shiga inhibitor)
Cc1cc(C)n(-c2nncn2NC(=O)c2ccc(Cl)cc2O)n1	none
Cc1ccc(Nc2ccc3nonc3c2[N+](=O)[O-])cc1	none
Cc1ccc(NC(=S)NC2CCN(Cc3ccccc3)CC2)cc1	none
CCOc1ccc(C(=O)NC(Cc2ccccc2)C(=O)OC)cc1 (stereo not given)	Cycloheximide cs 41.2, Shiga inhibitor 73.4
Cc1cc(O)c(C(c2ccc(F)cc2)N2CCN(c3ccccc3)CC2)c(=O)n1Cc1ccco1 (stereo not given)	none (no result: Marburg entry inh, Cycloheximide cs, Shiga inhibitor)
O=C(Nc1ccc(N2CCOCC2)cc1)Nc1ccc(Cl)c(Cl)c1	Marburg entry inh inconclusive, Lassa entry inh inconclusive, Cycloheximide cs 19.5
CCOC(=O)N1CCN(C(=O)COC(=O)CNC(=O)c2ccc(OCC)c(OCC)c2)CC1	none (no result: Cycloheximide cs, Shiga inhibitor)
N#Cc1nc(COc2ccccc2F)oc1NCc1ccc(F)cc1	Cycloheximide cs 35.3, Shiga inhibitor 64.5 (no result: Marburg entry inh, Lassa entry inh)
CC(=O)Cc1nsc(NC(=O)c2ccc(-c3ccccc3Cl)o2)n1	none
Cc1ccc(NC(=O)Nc2nnc(N3CCCC3)s2)cc1C	none (no result: Cycloheximide cs, Shiga inhibitor)
COC(=O)CSc1nc2nc(C)c(Br)cc2[nH]1	none
COCC(=O)NCCSc1c(C)[nH]c2ccccc12	none (no result: Marburg entry inh, Lassa entry inh)
Cc1ccc(Cl)cc1N1CCN(C(=O)CN(c2ccccc2)S(=O)(=O)N(C)C)CC1	none
Nc1c(Cl)ncnc1N/N=C/c1ccccn1	Marburg entry inh inconclusive, Lassa entry inh 2.5µM, Cycloheximide cs 25, Shiga inhibitor active
Cc1cc(O)c(C(c2ccc(F)cc2)N2CCCCC2)c(=O)n1Cc1ccco1 (stereo not given)	none (no result: Marburg entry inh, Cycloheximide cs, Shiga inhibitor)
COc1cc(NC(=O)COc2cccc(OC)c2)cc(OC)c1	none
CN1[C@@H]2CC[C@H]1CC(OC(c1ccccc1)c1ccccc1)C2 (stereo not given in full)	Marburg entry inh 5µM (no result: Lassa entry inh)
Cc1ccc(-c2onc3ccc(C(=O)O)cc23)cc1	Lassa entry inh inconclusive, Cycloheximide cs 92, Shiga inhibitor 180
c1ccc(OCc2nc(-c3cccs3)no2)cc1	Marburg entry inh inconclusive, Cycloheximide cs 45, Shiga inhibitor 76
CCOC(=O)c1nc(C)n(-c2cc(OC)c(Cl)cc2Cl)n1	Cycloheximide cs 46, Shiga inhibitor 41
O=C(CCSCc1ccccc1F)NCCc1ccccc1	Cycloheximide cs 16.6
Cc1nc2cc(C(=O)OCC(=O)NC(C)C(C)C)ccc2n1-c1ccccc1 (stereo not given)	Marburg entry inh inconclusive, Lassa entry inh 8.2µM
CCOC(=O)N1CCc2c(sc3c2c(=O)n(-c2ccc(Cl)cc2)c(=O)n3Cc2cccc(OC)c2)C1	none (no result: Cycloheximide cs, Shiga inhibitor)
OCCN1CCN(CCCN2c3ccccc3C=Cc3ccccc32)CC1	Marburg entry inh 7.94µM, Lassa entry inh inconclusive
Cc1ccc(/C([O-])=C(/C(=S)NCCN2CCOCC2)[n+]2ccccc2)cc1[N+](=O)[O-]	none (no result: Marburg entry inh, Lassa entry inh)
COc1ccc([C@]23Cc4c(ccc5ccccc45)[C@H](O2)c2c(cc(-c4ccccc4)oc2=O)O3)cc1	none (no result: Lassa entry inh, Cycloheximide cs, Shiga inhibitor)
CCN(CC(=O)NCc1ccc(F)cc1)C(=O)C1CCN(C(=O)Nc2ccccc2)CC1	Lassa entry inh inconclusive, Cycloheximide cs 13.1
O=C(c1cc(C2CC2)nc2ccc(Br)cc12)N1N=C(C(F)F)CC1(O)C(F)F (stereo not given)	Marburg entry inh inconclusive, Lassa entry inh inconclusive
CC(C)(C)n1ncc2c(=O)n(CC(=O)NCc3ccccc3)cnc21	Marburg entry inh inconclusive, Lassa entry inh inconclusive, Cycloheximide cs 20, Shiga inhibitor 37
O=C(Nc1nccs1)c1ccc2ccccc2c1	Cycloheximide cs 52, Shiga inhibitor 79 (no result: Marburg entry inh, Lassa entry inh)
COc1cc(CN2CCC(C(=O)NCCC(C)C)CC2)ccc1OCc1ccccc1	Cycloheximide cs 25, Shiga inhibitor 101 (no result: Marburg entry inh, Lassa entry inh)
Cc1cccc(NS(=O)(=O)c2cc(C(=O)NCCC3=CCCCC3)ccc2Cl)c1	Lassa entry inh inconclusive
O=C(Nc1ccccc1Cl)c1ccc(Cl)cc1Cl	Cycloheximide cs 53.7, Shiga inhibitor 54.1
CCN(CC(=O)NCc1cccs1)C(=O)CCc1c[nH]c2ccccc12	Lassa entry inh inconclusive
COC(=O)c1ccc(NS(=O)(=O)c2ccc(S(=O)(=O)N3CCOCC3)cc2)cc1	none (no result: Cycloheximide cs, Shiga inhibitor)
Cc1cccc(Nc2nc(N)nc(CCl)n2)c1C	Marburg entry inh inconclusive, Lassa entry inh inconclusive, Cycloheximide cs 53.2, Shiga inhibitor 58.6
N/C(=N\OC(=O)c1ccc(=O)n(Cc2ccc(Cl)cc2)c1)c1ccccn1	none (no result: Marburg entry inh, Lassa entry inh)
O=C1CCCc2[nH]c(-c3ccccc3)nc21	Cycloheximide cs 37, Shiga inhibitor 59
Cc1ccccc1-c1nnc(Cc2ccccc2)o1	Marburg entry inh inconclusive, Lassa entry inh inconclusive, Cycloheximide cs 40.8, Shiga inhibitor 138.2
S=c1[nH]nc(C2CCCCC2)n1Cc1ccccc1	Lassa entry inh inconclusive
c1ccc(-n2cnnc2SCc2nc3ccccc3s2)cc1	Marburg entry inh inconclusive, Lassa entry inh inconclusive, Cycloheximide cs 60, Shiga inhibitor 61
CC1=C(C(=O)Nc2ccc(C(=O)NC(C)c3ccccc3)cc2)SCCO1 (stereo not given)	none (no result: Marburg entry inh, Lassa entry inh)
Cc1ccc(N=Nc2c(C)[nH]n(-c3ccccc3)c2=O)c(C)c1	none
O=[N+]([O-])c1ccccc1OCCN1CCCC1	none (no result: Marburg entry inh, Lassa entry inh)
O=C(C1CCN(c2nnc(-n3cccc3)s2)CC1)N1CCCCC1	Cycloheximide cs 20 (no result: Marburg entry inh, Lassa entry inh)
COc1cc(OC)c(NC(=O)C(C)n2nc(-c3ccc(C)c(C)c3)ccc2=O)cc1Cl (stereo not given)	none (no result: Cycloheximide cs, Shiga inhibitor)
O=C(NCc1ccc(F)cc1)Nc1ccccc1	Cycloheximide cs 37, Shiga inhibitor 79 (no result: Marburg entry inh, Lassa entry inh)
CC(=O)Nc1ccc(S(=O)(=O)NC(C)C(=O)NCC(c2ccco2)N(C)C)cc1 (stereo not given)	none (no result: Cycloheximide cs, Shiga inhibitor)
CCOc1ccccc1CNC(=O)c1ccc2c(c1)N(CC)CCS2	none (no result: Lassa entry inh)
Cc1ccccc1NC(=O)c1sc2nc3c(cc2c1N)CCCC3	Marburg entry inh inconclusive (no result: Cycloheximide cs, Shiga inhibitor)
N#Cc1ccccc1S(=O)(=O)N1CCN(C(=O)C2CCC2)CC1	none (no result: Cycloheximide cs, Shiga inhibitor)
O=C(CSc1nnnn1-c1ccccc1)Nc1nsc(-c2ccccc2)n1	none
C/C(=N\NC(=O)c1cccc(Cl)c1)c1cccc(NC(=O)C(C)C)c1	Cycloheximide cs 30, Shiga inhibitor 46
O=C(/C=C/c1ccccc1Cl)NCc1cccs1	Lassa entry inh 18µM, Cycloheximide cs 48, Shiga inhibitor 89
O=C(Nc1nc2c(s1)CCCC2)c1ccc(Br)o1	Marburg entry inh inconclusive, Lassa entry inh inconclusive, Cycloheximide cs 23.2, Shiga inhibitor 73.4
COc1cc(/C=N/NC(=O)c2ccc3c(c2)OCO3)ccc1O	Cycloheximide cs 63, Shiga inhibitor 81 (no result: Marburg entry inh, Lassa entry inh)
COc1ccc(NC(=S)NCc2ccco2)cc1	none
Cc1ccc2oc(-c3cccc(NC(=S)NC(=O)c4cccs4)c3)nc2c1	Marburg entry inh inconclusive, Lassa entry inh inconclusive, Cycloheximide cs 41.1, Shiga inhibitor 24.2
CN(Cc1ccccc1)C(=O)c1nn2cccnc2c1Cl	none

Compound activity from PubChem.
